Experimental data published in the supplement of paper PMC11732987, “Enantioselective OTUD7B fragment discovery through chemoproteomics screening and high-throughput optimisation” (Communications Chemistry, 2025).

Assays:
Assay in all cases: log2 ratio of Biotin-Ahx-Ub-VS probe labelling (fragment/DMSO); higher = less target engagement (more negative = stronger competition), active = hit call of the paper (q ≤ 0.05, log2 ratio ≤ -1)
Conditions in all cases: compound concentration: 200 uM; treatment time: 3 h
USP19 = biological target: T1, USP19 (UniProt O94966)
T1 sequence (whole entry): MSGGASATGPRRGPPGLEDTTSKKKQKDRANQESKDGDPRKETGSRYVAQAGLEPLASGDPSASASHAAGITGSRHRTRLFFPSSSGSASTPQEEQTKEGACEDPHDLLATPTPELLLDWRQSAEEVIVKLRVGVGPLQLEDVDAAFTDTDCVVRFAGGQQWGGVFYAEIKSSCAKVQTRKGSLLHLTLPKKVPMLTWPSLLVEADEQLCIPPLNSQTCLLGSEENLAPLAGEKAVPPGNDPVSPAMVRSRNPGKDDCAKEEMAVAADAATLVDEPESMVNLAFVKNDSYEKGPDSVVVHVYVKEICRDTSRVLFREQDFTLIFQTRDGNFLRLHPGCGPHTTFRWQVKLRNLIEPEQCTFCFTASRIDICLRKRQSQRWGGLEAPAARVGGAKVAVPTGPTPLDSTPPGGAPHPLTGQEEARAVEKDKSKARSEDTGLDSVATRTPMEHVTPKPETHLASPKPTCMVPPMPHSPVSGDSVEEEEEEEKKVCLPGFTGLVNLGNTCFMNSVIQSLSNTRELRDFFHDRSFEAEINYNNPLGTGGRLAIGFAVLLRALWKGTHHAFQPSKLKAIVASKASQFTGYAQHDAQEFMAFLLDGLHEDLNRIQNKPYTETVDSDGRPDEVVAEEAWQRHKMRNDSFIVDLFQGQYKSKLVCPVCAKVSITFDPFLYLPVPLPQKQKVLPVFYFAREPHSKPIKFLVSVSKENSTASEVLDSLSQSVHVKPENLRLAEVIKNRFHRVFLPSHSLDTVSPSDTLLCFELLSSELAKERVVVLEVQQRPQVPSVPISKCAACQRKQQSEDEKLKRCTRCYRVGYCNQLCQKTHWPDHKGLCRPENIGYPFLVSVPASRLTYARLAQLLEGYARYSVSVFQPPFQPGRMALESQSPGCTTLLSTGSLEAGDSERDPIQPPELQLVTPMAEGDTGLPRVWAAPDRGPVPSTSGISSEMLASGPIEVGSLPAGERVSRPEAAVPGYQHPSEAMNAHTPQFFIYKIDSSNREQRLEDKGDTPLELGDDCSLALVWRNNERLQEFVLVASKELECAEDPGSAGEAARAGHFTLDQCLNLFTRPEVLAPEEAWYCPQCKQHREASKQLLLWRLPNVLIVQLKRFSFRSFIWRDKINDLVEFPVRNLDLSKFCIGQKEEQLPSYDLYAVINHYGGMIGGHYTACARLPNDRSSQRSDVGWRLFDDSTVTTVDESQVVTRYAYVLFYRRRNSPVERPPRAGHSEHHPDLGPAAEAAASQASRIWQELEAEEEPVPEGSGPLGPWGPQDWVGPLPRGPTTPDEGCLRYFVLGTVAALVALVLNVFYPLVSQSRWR
Method in brief: (§1)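 The table lists average log2 ratios of fragment over vehicle, from an unpaired t-test on global-median-normalised Spectronaut label-free quantities. Proteins with ≥2 unique peptides were used. Samples were HEK293T lysate (495 µg) treated in triplicate with fragment at 200 µM or vehicle for 3 h, then with Biotin-Ahx-Ub-VS (0.5 µM final) for 1 h, with labelled DUBs NeutrAvidin-enriched and run by diaPASEF LC-MS/MS.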

USP22 = biological target: T2, USP22 (UniProt Q9UPT9)
T2 sequence (whole entry): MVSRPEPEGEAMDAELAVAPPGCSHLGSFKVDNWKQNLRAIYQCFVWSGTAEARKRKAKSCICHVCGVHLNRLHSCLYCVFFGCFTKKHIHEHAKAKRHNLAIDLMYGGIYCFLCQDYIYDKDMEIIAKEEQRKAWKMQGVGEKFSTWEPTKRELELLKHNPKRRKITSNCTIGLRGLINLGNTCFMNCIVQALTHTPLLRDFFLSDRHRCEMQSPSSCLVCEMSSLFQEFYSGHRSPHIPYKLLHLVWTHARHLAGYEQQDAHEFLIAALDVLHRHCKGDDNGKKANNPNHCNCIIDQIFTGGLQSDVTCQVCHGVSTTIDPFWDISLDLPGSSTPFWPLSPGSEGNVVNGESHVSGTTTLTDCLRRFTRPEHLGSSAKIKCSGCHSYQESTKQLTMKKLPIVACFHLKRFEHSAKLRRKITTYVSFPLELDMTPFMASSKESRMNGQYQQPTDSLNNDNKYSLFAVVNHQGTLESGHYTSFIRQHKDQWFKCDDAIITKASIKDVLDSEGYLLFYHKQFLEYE
Method in brief: as §1

USP24 = USP24 (UniProt Q9UPU5)
Method in brief: as §1

USP25 = biological target: T3, USP25 (UniProt Q9UHP3)
T3 sequence (whole entry): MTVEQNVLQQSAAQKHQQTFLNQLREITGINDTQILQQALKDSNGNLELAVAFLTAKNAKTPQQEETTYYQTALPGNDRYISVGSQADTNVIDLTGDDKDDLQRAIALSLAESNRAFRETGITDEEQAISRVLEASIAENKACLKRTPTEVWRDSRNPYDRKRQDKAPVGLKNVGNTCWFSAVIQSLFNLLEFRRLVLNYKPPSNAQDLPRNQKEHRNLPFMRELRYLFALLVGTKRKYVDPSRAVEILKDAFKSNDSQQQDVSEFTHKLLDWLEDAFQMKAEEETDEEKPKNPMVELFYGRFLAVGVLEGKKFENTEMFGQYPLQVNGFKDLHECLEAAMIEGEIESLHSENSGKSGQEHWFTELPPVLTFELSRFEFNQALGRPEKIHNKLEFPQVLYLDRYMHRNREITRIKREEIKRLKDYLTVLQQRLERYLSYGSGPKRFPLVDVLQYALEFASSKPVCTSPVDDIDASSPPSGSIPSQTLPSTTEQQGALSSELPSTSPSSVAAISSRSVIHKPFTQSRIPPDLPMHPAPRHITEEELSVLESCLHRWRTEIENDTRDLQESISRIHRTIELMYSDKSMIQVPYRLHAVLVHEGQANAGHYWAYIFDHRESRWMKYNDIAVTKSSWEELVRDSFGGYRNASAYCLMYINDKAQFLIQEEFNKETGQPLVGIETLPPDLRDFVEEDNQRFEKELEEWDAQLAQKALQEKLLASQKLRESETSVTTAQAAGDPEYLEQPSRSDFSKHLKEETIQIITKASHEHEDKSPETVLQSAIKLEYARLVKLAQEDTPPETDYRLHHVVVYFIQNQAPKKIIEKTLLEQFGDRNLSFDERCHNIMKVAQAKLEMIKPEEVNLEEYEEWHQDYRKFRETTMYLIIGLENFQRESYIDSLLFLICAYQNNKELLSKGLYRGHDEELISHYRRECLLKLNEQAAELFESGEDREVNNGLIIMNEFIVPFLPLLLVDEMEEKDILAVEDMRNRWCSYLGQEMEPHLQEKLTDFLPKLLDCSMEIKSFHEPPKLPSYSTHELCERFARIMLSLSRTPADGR
Method in brief: as §1

USP28 = biological target: T4, USP28 (UniProt Q96RU2)
T4 sequence (whole entry): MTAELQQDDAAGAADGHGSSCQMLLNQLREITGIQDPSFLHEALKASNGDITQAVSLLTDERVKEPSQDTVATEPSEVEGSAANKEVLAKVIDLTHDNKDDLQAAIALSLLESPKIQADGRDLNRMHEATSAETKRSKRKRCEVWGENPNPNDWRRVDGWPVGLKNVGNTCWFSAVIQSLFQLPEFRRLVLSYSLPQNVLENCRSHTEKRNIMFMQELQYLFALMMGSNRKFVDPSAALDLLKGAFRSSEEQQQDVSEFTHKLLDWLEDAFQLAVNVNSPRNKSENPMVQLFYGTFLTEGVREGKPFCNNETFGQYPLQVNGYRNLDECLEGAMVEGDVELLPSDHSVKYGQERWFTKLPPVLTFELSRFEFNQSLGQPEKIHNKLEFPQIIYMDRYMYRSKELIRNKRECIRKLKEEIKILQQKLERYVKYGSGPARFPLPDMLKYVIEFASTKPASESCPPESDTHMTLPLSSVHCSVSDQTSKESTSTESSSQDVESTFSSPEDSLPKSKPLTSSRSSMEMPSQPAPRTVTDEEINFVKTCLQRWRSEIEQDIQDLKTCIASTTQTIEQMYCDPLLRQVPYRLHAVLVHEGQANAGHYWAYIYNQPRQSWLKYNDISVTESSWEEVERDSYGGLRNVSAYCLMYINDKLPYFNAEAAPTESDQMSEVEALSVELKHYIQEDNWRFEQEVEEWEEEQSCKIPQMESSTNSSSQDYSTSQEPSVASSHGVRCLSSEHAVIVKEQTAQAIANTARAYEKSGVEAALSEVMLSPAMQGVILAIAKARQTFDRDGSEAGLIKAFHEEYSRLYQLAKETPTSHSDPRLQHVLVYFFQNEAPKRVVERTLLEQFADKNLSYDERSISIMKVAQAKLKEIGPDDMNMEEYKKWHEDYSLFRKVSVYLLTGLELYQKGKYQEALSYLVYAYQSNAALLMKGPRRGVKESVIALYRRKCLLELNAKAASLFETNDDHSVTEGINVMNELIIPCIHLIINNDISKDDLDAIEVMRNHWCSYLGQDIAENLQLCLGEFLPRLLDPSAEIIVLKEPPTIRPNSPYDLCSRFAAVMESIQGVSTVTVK
Method in brief: as §1

Measured: log2 ratio of Biotin-Ahx-Ub-VS probe labelling

Sequence of USP24 (Q9UPU5 whole entry): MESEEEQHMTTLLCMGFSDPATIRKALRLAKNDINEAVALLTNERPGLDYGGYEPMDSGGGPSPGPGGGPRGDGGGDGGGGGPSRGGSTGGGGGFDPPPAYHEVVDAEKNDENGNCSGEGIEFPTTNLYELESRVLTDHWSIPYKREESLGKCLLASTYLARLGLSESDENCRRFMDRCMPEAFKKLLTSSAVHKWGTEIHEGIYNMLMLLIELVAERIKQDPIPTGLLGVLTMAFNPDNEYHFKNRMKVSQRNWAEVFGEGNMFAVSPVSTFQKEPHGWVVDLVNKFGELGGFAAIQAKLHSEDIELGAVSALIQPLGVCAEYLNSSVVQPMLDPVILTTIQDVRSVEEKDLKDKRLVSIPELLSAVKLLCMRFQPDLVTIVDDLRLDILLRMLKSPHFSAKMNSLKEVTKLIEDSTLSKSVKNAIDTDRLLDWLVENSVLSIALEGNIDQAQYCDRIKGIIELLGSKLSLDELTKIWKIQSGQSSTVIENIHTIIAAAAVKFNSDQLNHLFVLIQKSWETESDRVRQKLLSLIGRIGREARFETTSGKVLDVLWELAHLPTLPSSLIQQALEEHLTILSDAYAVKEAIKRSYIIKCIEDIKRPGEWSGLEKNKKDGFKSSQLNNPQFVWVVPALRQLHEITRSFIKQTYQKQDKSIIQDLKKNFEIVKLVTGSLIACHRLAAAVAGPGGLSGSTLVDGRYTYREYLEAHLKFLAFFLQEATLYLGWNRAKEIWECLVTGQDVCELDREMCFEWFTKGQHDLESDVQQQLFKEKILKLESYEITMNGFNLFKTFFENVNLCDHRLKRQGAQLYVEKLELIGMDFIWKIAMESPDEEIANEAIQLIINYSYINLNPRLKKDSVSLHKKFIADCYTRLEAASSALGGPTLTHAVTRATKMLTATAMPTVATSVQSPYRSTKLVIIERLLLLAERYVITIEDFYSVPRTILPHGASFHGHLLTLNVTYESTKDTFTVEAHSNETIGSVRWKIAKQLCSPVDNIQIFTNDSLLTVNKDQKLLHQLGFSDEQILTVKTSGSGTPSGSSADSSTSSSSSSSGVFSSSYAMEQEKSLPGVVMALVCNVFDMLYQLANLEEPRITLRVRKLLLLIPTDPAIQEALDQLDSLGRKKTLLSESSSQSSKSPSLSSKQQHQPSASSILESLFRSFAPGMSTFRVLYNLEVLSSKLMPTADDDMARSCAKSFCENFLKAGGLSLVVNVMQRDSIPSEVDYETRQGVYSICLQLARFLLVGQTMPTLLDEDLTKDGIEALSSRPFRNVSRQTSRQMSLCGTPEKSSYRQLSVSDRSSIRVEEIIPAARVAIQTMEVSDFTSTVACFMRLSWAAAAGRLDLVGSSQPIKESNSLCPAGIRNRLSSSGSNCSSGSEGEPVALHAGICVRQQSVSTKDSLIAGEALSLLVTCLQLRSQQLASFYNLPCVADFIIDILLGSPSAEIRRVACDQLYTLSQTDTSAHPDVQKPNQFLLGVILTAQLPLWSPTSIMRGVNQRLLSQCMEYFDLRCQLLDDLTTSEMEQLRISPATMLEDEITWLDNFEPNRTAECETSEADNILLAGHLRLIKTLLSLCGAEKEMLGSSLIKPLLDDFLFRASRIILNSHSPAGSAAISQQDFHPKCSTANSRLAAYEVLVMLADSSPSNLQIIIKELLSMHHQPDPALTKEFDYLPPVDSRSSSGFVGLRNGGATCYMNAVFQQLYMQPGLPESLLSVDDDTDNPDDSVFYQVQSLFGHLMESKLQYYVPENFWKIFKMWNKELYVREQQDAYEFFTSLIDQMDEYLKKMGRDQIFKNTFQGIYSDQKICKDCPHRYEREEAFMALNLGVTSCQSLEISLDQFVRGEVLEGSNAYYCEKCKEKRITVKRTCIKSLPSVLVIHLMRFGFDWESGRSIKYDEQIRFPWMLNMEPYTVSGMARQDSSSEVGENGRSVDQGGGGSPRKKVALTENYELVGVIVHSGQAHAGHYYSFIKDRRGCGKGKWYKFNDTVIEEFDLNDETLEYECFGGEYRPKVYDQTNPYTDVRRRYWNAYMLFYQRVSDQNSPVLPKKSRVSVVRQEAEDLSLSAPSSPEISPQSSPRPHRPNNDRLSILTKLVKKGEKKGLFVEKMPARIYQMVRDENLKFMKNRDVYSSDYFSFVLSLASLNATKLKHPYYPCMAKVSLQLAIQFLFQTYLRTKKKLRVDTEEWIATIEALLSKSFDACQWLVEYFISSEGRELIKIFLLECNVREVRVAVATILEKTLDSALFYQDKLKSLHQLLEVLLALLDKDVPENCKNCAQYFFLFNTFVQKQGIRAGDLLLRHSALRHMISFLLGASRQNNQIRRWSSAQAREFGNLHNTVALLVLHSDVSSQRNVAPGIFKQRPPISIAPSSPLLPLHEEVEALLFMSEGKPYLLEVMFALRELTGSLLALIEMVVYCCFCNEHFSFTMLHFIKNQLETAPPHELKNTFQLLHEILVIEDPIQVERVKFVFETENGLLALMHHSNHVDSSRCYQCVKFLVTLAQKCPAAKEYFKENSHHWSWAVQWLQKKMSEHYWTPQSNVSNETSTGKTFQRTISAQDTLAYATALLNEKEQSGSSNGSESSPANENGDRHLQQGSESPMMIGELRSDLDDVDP

COc1ccc(C2CCCN2C(=O)CCl)c(OC)c1 (stereo not given)
inactive: USP19 -0.593 | USP22 -0.361 | USP24 -0.807 | USP25 -0.175 | USP28 -0.41
